The target of assay [1] is Acetylcholinesterase (Homo sapiens) (UniProt P22303). Kind of assay: Acetylcholinesterase (AChE) small molecule antagonists: enzyme-based qHTS assay (AID 1347397; calls by dose curve; further: nearly all actives have a fitted effect of over 55% in size). The conditions noted are these: Potency: AChE enzyme activity inhibition; outcome: AChE enzyme activity inhibition. The method in brief:
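First, recombinant human AChE (50 mU/mL as dispensed) received test compound or DMSO. Second, plates stood 30 min at room temperature. Third, DTNB and acetylthiocholine were added, followed by 10 min at room temperature and colorimetric detection.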
Background: In qHTS, concentration-response curves come from the screen itself.

The target is the same in assay [2]. Description: Acetylcholinesterase (AChE) small molecule antagonists: fluorescence cell-based qHTS assay (AID 1347398; calls by dose curve; further: nearly all actives have a fitted effect of over 50% in size). The conditions noted are these: Potency: AChE activity; outcome: AChE activity. The method in brief: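 Homogeneous quantitative HTS format. SH-SY5Y cells seeded at 2,000 per well settle overnight at 37 C. Compound pretreatment runs 30 min (37 C, 5% CO2); substrate/probe mix then reacts 40 min at RT before reading 490/520 nm.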

The target is the same in assay [3]. Kind of assay: Acetylcholinesterase (AChE) small molecule antagonists: enzyme-based qHTS assay with human liver microsomes (AID 1347399; calls by dose curve; further: nearly all actives have a fitted effect of over 60% in size). The conditions noted are these: Potency: qHTS inhibition; outcome: qHTS inhibition. The method in brief: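 Recombinant human AChE (50 mU/mL in the enzyme mix) and human liver microsomes (0.25 mg/mL final) were preincubated with compound and NADPH (0.25 mg/mL final) for 30 min at 37 C. Acetylthiocholine/DTNB was then added; thiocholine was read colorimetrically after 10 min at room temperature.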

The target of assay [4] is Cytochrome P450 2D6 (Homo sapiens) (UniProt P10635). Description: Cytochrome P450 Family 2 Subfamily D Member 6 (CYP2D6) small molecule antagonists: luciferase reporter qHTS assay (AID 1671196). Further: nearly all actives have a fitted effect of over 50% in size. Further: potency means the concentration at half of the fitted maximal effect. On activity change, negative = inhibition: series mostly up to about 120 µM. The procedure, abridged: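 Room-temperature luminescent CYP2D6 activity assay: compound preincubated 10 min with enzyme–substrate mix, NADPH-initiated reaction 1 h, detection reagent 20 min before reading.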
Cytochrome P450 2D6 (Homo sapiens), sequence (P10635 whole entry, looked up): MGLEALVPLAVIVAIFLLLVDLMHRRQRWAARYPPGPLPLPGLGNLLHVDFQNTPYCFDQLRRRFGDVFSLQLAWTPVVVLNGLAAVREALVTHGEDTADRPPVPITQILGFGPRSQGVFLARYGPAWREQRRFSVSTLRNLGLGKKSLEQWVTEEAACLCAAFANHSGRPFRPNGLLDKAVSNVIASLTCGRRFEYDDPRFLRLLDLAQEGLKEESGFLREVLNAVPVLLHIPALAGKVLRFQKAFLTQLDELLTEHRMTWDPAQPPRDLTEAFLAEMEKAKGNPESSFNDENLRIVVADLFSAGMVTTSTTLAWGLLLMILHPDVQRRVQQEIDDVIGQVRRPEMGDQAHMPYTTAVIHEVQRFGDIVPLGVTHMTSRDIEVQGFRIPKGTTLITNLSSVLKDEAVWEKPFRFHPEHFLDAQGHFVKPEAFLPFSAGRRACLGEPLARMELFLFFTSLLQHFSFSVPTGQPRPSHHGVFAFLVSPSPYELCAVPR
Background: A reporter such as luciferase makes a cellular process visible.

The target in assay [5] is Voltage-gated inwardly rectifying potassium channel KCNH2 (Homo sapiens) (UniProt Q12809). Description: Human Ether-a-go-go-Related Gene (hERG) channel small molecule antagonists: fluorescence cell-based qHTS assay (AID 1671200). Further: series mostly up to about 77 µM; nearly all actives have a fitted effect of over 50% in size. The procedure, abridged:
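Thallium flux as potassium surrogate: FluxOR II dye loaded 1 h at room temperature into hERG-expressing U2OS cells, then stimulus buffer added after 10 min. Kinetic 480 nm excitation/540 nm emission read, 2 min.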

In assay [6] the target is Cytochrome P450 3A4 (Homo sapiens) (UniProt P08684). Kind of assay: Cytochrome P450 Family 3 Subfamily A Member 4 (CYP3A4) small molecule antagonists: luciferase reporter qHTS assay (AID 1671201). Further: series mostly up to about 120 µM; nearly all actives have a fitted effect of over 50% in size. The method in brief: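 Recombinant human CYP3A4 converts a proluciferin substrate to luciferin over 1 h at room temperature after NADPH regeneration solution is added (compound preincubated 10 min); detection reagent stops reaction, luminescence read 20 min later as relative units.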
Cytochrome P450 3A4 (Homo sapiens), sequence (P08684 whole entry, looked up): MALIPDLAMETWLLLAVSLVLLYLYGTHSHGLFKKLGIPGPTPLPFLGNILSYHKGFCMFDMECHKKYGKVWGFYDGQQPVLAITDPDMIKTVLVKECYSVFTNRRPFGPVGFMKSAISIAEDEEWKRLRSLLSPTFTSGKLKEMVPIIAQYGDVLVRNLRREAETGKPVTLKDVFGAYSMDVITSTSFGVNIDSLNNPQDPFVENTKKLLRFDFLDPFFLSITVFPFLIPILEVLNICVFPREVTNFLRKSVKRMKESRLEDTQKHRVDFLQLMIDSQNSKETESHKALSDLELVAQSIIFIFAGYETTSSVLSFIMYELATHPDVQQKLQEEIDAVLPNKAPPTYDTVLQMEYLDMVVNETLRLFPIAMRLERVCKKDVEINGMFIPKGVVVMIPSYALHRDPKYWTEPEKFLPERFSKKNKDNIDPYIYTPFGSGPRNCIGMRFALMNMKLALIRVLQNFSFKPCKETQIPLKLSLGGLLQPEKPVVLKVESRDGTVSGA

Assay [7] has as its target Cytochrome P450 2C19 (Homo sapiens) (UniProt P33261). Kind of assay: Cytochrome P450 Family 2 Subfamily C Member 19 (CYP2C19) small molecule antagonists: luciferase reporter qHTS assay (AID 1671197). Further: nearly all actives have a fitted effect of over 65% in size. Further: potency means the concentration at half of the fitted maximal effect. On activity change, negative = inhibition: series mostly up to about 120 µM. The procedure, abridged:
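Light output is proportional to CYP2C19 activity: proluciferin substrate is converted to luciferin, then detected by a luciferin detection reagent that also stops the 1 h, 37C NADPH-driven reaction. Ketoconazole serves as positive control.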

Assay [8] deals with Cytochrome P450 2C9 (Homo sapiens) (UniProt P11712). Kind of assay: Cytochrome P450 Family 2 Subfamily C Member 9 (CYP2C9) small molecule antagonists: luciferase reporter qHTS assay (AID 1671198). Further: nearly all actives have a fitted effect of over 50% in size. Further: potency means the concentration at half of the fitted maximal effect. On activity change, negative = inhibition: series mostly up to about 120 µM. The procedure, abridged: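 Enzyme-substrate mix preincubated with compound 10 min at room temperature; reaction started with NADPH regeneration solution, 1 h 37C. Luminescent luciferin product read after 20 min detection reagent.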
Cytochrome P450 2C9 (Homo sapiens), sequence (P11712 whole entry, looked up): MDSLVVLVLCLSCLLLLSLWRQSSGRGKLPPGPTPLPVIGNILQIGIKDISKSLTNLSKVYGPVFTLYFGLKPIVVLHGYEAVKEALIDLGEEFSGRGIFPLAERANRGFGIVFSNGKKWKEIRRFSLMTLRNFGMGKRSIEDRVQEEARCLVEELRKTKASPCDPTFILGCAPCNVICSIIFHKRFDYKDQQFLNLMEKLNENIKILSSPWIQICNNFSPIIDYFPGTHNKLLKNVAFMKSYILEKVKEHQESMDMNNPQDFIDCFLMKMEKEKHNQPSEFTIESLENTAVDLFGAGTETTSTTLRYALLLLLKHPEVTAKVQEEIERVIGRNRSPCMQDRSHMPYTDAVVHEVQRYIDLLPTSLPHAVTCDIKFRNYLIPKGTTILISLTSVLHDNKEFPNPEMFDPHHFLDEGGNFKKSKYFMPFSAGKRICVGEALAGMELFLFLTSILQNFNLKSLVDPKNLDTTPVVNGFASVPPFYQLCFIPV

The target of assay [9] is Cytochrome P450 1A2 (Homo sapiens) (UniProt P05177). Description: Cytochrome P450 Family 1 Subfamily A Member 2 (CYP1A2) small molecule antagonists: luciferase reporter qHTS assay (AID 1671199). Further: nearly all actives have a fitted effect of over 50% in size. Further: potency means the concentration at half of the fitted maximal effect. On activity change, negative = inhibition: series mostly up to about 120 µM. The method in brief: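 Room-temperature CYP1A2 reaction with proluciferin substrate: compounds added from DMSO, 10 min preincubation, NADPH regeneration for 1 h. Luciferin detection reagent then added; luminescence recorded as RLU.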
Cytochrome P450 1A2 (Homo sapiens), sequence (P05177 whole entry, looked up): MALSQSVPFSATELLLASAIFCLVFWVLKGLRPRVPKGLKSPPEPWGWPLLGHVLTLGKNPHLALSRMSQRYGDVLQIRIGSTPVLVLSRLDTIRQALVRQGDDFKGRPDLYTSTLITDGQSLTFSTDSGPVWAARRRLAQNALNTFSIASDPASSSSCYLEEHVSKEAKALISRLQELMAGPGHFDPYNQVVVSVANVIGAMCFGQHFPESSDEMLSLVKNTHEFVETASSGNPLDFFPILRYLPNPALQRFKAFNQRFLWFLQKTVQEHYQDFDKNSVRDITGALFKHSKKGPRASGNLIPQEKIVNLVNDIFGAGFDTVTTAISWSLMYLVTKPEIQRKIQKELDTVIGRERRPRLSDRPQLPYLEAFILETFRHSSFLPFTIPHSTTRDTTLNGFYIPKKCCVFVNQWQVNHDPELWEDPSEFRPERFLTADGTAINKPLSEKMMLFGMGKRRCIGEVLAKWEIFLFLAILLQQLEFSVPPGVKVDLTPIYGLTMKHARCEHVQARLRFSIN

Values without a mark were called inactive. Records with an inconclusive call do not appear. Activity calls are given as the source filed them. Unless noted, the call rests on the fitted dose curve; in most records, active means well fitted curve in the direction sought with a large enough effect in the repeat runs; inconclusive means weak or mixed curves; inactive means no such curve, though single readings can be large; an effect the other way counts as inactive or inconclusive.
On the % scale 0 is the no-effect control and ±100 the full control effect.

Voltage-gated inwardly rectifying potassium channel KCNH2 (Homo sapiens), sequence (Q12809 whole entry, looked up): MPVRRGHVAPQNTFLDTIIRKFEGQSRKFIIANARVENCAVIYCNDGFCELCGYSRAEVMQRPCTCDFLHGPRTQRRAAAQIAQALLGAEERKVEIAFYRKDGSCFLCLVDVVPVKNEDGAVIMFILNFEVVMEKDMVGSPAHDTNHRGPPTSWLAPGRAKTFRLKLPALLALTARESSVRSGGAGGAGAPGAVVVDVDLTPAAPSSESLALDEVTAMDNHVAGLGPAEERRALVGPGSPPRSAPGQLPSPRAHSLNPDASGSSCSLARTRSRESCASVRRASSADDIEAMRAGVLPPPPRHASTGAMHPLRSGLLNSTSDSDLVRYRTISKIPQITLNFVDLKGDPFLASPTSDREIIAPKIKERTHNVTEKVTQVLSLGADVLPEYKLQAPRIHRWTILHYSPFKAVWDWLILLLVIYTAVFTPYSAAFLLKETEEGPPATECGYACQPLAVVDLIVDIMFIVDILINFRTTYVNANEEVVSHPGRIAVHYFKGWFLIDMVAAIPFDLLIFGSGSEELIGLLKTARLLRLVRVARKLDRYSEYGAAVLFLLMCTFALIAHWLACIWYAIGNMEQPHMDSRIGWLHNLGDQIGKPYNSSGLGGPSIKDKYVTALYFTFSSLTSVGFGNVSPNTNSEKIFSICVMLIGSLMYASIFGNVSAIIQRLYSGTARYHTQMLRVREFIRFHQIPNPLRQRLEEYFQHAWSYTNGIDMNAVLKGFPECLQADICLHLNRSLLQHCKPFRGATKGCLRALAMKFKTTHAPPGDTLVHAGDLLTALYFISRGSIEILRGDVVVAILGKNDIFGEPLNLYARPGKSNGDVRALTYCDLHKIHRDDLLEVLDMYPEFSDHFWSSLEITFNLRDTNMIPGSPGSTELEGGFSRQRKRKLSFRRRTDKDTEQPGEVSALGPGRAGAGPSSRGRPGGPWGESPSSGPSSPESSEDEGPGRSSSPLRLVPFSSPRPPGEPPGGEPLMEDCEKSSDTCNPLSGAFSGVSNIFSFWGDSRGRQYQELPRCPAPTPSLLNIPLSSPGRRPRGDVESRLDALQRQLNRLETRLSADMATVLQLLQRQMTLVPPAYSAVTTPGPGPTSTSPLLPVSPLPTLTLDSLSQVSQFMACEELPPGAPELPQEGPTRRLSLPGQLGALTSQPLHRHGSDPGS
Cytochrome P450 2C19 (Homo sapiens), sequence (P33261 whole entry, looked up): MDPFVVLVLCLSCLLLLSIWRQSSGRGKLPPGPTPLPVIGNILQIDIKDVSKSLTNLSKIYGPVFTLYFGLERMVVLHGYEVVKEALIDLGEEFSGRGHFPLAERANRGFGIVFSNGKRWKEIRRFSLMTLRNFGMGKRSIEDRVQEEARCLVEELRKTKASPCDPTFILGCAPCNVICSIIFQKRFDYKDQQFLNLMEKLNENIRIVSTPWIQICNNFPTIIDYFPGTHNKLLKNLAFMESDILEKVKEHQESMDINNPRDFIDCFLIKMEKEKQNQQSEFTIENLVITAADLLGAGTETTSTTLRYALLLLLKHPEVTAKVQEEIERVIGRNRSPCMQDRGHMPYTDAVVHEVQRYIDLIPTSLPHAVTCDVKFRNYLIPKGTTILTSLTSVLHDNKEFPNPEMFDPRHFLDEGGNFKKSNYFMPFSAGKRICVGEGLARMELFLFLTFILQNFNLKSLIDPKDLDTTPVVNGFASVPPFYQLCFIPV
Acetylcholinesterase (Homo sapiens), sequence (P22303 whole entry, looked up): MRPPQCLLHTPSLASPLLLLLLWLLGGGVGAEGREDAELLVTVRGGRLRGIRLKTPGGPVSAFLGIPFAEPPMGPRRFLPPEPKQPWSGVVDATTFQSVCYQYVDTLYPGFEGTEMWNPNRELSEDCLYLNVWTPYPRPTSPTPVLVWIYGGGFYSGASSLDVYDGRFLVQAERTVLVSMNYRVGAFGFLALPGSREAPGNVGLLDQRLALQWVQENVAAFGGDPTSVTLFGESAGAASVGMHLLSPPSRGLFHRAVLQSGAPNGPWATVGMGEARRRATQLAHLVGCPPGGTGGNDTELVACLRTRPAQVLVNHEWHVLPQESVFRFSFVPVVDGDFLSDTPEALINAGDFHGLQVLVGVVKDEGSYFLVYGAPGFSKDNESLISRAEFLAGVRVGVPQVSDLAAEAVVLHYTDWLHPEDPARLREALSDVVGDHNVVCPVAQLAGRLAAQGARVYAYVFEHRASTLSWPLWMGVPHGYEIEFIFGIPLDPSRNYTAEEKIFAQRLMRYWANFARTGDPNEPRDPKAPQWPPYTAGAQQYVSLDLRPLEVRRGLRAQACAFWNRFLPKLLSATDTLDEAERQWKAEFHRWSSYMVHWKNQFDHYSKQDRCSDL

Turning to `CCCCCCCCSC(=O)Oc1cc(Cl)nnc1-c1ccccc1`, the Potency entry in assay [1], in assay [2], in assay [3], in assay [4], in assay [5] and in assay [6] was “inactive” in each case.

Regarding `CCC(C(N)=O)N1CCCC1=O` (centres undefined), the Potency result in assay [1], in assay [2], in [3], in [7], in assay [8] and in [9] was “inactive” in each case. In [6], the Potency entry is “inactive”.

As to `CCOC(=O)NC(C)(C)Cc1ccc(Cl)cc1`, the Potency entry in [1], in assay [2], in assay [3], in assay [5] and in [6] was “inactive” each time. Besides, the Potency is 4.36 µM (active) in assay [7], 15.5 µM (active) in assay [8] and 6.45 µM (active) in assay [9].

Take `CS(=O)(=O)Cl`: the Potency entry in assay [1], in assay [2], in [3], in assay [7], in assay [8] and in assay [5] was “inactive” throughout. For the same compound, the Potency result in [6] is “inactive”.

For `C1CN2CCC1CC2`, the Potency entry in assay [1], in assay [2], in assay [3], in assay [8], in assay [9] and in assay [6] was “inactive” throughout. For the same compound, in assay [7], the Potency is 43.6 µM (active).

Regarding `CCC(CC)(CNC(=O)CCCO)c1cccc(OC)c1`, the Potency result in assay [1], in assay [2], in [3], in assay [9] and in assay [5] was “inactive” each time. Besides, the Potency in assay [7] is 7.76 µM (active).

Consider `CCOP(=O)(CN(CCO)CCO)OCC`, for which the Potency entry in [1], in assay [2], in assay [3], in [4], in [5] and in [6] was “inactive” in each case.

As to `CCCCCCCCBr`, the Potency entry in assay [1], in assay [2], in assay [3], in assay [4], in assay [5] and in assay [6] was “inactive” in each case.

`S=C=S`: the Potency result in assay [1], in assay [2], in [3], in [5] and in assay [6] was “inactive” each time. In addition, the Potency in assay [7] was 44.3 µM (active); in assay [8] it was 49.7 µM (active); in assay [9], 39.5 µM (active).

Consider `COc1cc(CC(C)N)cc(OC)c1OC` (centres undefined), for which the Potency entry in [1], in assay [2], in assay [3], in assay [7], in [5] and in assay [6] was “inactive” each time. In [9], the Potency was 43.2 µM (active).

`COc1cccc([C@@]2(O)CCCC[C@@H]2CN(C)C)c1`: the Potency result in assay [1], in [2], in [3], in assay [7], in assay [8] and in assay [9] was “inactive” in each case. Also, the Potency result in assay [5] and in [6] was “inactive” each time.

On to `Oc1ccc(Cc2ccc(O)cc2)cc1`, for which the Potency entry in assay [1], in [2], in [3], in assay [7], in assay [8] and in [5] was “inactive” throughout. Besides, in [6], the Potency entry was “inactive”.

Consider `NNC(N)=O`, for which the Potency entry in assay [1], in assay [2], in assay [3], in assay [7], in [5] and in assay [6] was “inactive” throughout. Moreover, the Potency in [9] is 36.5 µM (active).

`CN(CCO)CCO`: the Potency result in assay [1], in assay [2], in assay [3], in [7], in assay [8] and in assay [5] was “inactive” each time. The Potency result in [6] was “inactive”.

Turning to `Cc1ccc(-c2nc3ccc(C)cn3c2CC(=O)N(C)C)cc1`, the Potency result in [1], in assay [2], in assay [3], in [7] and in [5] was “inactive” in each case. In addition, in assay [9], the Potency is 27.5 µM (active).

Take `C=C1C[C@@H]2[C@H](CC[C@]3(C)C(=O)CC[C@@H]23)[C@@]2(C)C=CC(=O)C=C12`: the Potency entry in assay [1], in [2], in [3], in assay [9], in assay [5] and in assay [6] was “inactive” in each case. In assay [7], the Potency was 4.36 µM (active).

On to `CC1=C2[C@H]3OC(=O)[C@@H](C)[C@@H]3CC[C@@]2(C)C=CC1=O`, for which the Potency result in assay [1], in [2], in assay [3], in [7], in [9] and in [5] was “inactive” in each case.

Turning to `O=P(O)(O)c1ccccc1`, the Potency result in [1], in assay [2], in assay [3], in assay [7], in assay [8] and in assay [9] was “inactive” each time. In addition, the Potency result in assay [6] was “inactive”.

`CCSC(=O)Cl`: the Potency result in assay [1], in assay [2], in assay [3], in assay [7], in [8] and in assay [9] was “inactive” throughout. Moreover, in assay [6], the Potency entry was “inactive”.

For `C=C(Cl)CCl`, the Potency entry in assay [1], in [2], in assay [3], in assay [4], in [9] and in [5] was “inactive” each time. Further, the Potency result in assay [6] is “inactive”.

For `CC[C@@H](CO)NC(=O)[C@@H]1C=C2c3cccc4[nH]cc(c34)C[C@H]2N(C)C1`, the Potency entry in assay [3], in [5] and in [6] was “inactive” throughout.

For the compound `CC(=O)OCC1=C(C(=O)O)N2C(=O)[C@@H](N)[C@H]2SC1`, the activity change, negative = inhibition is -2.73% [at 23.6 µM] in [1]; -12.7% [at 23.8 µM] in [2]; -11.4% [at 23.6 µM] in assay [3]; 0.177% [at 15.8 µM] in assay [5]; -8.01% [at 23.6 µM] in assay [6]. Further, the results for the Potency in assay [7] and in assay [9] were 15.1 µM (active) and 12 µM (active), respectively.

With `C(COCC1CO1)OCC1CO1` (centres undefined), the Potency result in [1], in assay [2], in assay [3], in assay [7], in assay [9] and in assay [6] was “inactive” each time.

`CCOC(=O)c1ncn2c1CN(C)C(=O)c1c(I)cccc1-2`: the Potency entry in [1], in [2], in assay [3], in assay [9], in assay [5] and in assay [6] was “inactive” in each case.

With `CCC(=O)OC1(c2ccccc2)CCN(C)CC1`, the Potency in assay [4] is 37.5 µM (active). Further, the Potency entry in [7], in assay [8], in assay [9] and in [6] was “inactive” throughout.

On to `C=CCC1(C(C)CC)C(=O)NC(=O)NC1=O` (centres undefined), for which the Potency entry in assay [1], in assay [3], in assay [4] and in assay [5] was “inactive” in each case. The Potency in [9] was 21.9 µM (active).

The values above are taken from PubChem BioAssay (Tox21).
